The panel holds about 83,000 compounds, 20% with a hit somewhere; the sample as a whole holds those more often.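 Assay: single dose, 48 h. Readout: percent growth (0 = no net growth; negative = cell death). Active: <10.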 A number with no mark means an inactive call. Active and inactive are the calls of the source.
test system: MCF7 breast; test: NCI-60 one-dose screen, 48 h (100 = growth as untreated, 0 = no growth, -100 = all killed); conditions: 10 µM unless noted

Question: For `Cc1cccc2c3c(sc12)C(c1ccc(F)cc1)C(C#N)=C(N)O3` (stereo unspecified), which growth is on record?
Answer: 8.42% (active)

Question: Which growth does the source give for `CCc1cccc2c3c(sc12)C(c1ccc(Cl)cc1)C(C#N)=C(N)O3` (stereo unspecified) here?
Answer: 10.3%

Question: Which growth does the source give for `CCOC(=O)c1sc2ncc(-c3ccc(OC)cc3)n2c1C` here?
Answer: 89.9%

Question: `Cc1c(C(=O)NCCCc2ccccc2)sc2ncc(-c3ccc(Br)cc3)n12` was tested. Which growth did it give?
Answer: 94.3%

Question: Which growth does the source give for `COc1ccc(NC2=C(Br)C(=O)C(C)=C(C)C2=O)cc1` here?
Answer: 63.5%

Question: With `O=S(=O)(Nc1ccc(-c2nc(-c3cccc(OCCN4CCOCC4)c3)c(-c3ccnc(Br)c3)[nH]2)cc1)c1ccccc1` as the molecule, how does the growth read?
Answer: 9.52% (active)

Question: How did the growth turn out when `Cc1ccc2c(n1)C(=O)C(Cl)=C(Nc1ccccc1C(C)C)C2=O` was run?
Answer: 21.1%

Question: `COc1cccc(-c2nc(-c3ccc(NC(=O)C(C)C)cc3)[nH]c2-c2ccnc(Br)c2)c1` was tested. Which growth did it give?
Answer: 12.3%

Question: How did the growth turn out when `COc1ccc(-c2cc(-c3ccc(Cl)cc3)c(C#N)c(=O)n2CCCCCC(=O)Nc2ccccc2N)cc1` was run?
Answer: 31%

Question: Which growth does the source give for `CCOC(=O)Nc1ccc(-c2nc(-c3cccc(OC)c3)c(-c3ccnc(Br)c3)[nH]2)cc1` here?
Answer: 17.3%

Question: With `CCn1cnc2c1c(=O)[nH]c(=O)n2CC1CCC(CNS(=O)(=O)c2ccc(OC3CCOCC3)c(F)c2)CC1` (stereo unspecified) as the molecule, how does the growth read?
Answer: 26.7%

Question: With `Cc1ccc(NC2=C(Cl)C(=O)c3nc(C)ccc3C2=O)cc1` as the molecule, how does the growth read?
Answer: -66.1% (active)

Question: Which growth does the source give for `CCc1cccc2c3c(sc12)C(c1ccc(F)cc1)C(C#N)=C(N)O3` (stereo unspecified) here?
Answer: 16.1%

Question: Which growth does the source give for `CCc1cccc2c1S/C(=C/c1ccc(OC)cc1)C2=O` here?
Answer: 22.3%

Question: Which growth does the source give for `CCOC(=O)Nc1ccc(-c2nc(-c3cccc(OCCN4CCOCC4)c3)c(-c3ccnc(Br)c3)[nH]2)cc1` here?
Answer: 11.6%

Question: How did the growth turn out when `COc1cccc(-c2nc(-c3ccc(NC(=O)c4ccccc4)cc3)[nH]c2-c2ccnc(Br)c2)c1` was run?
Answer: 14.7%

Question: With `O=C(CCN1C(=O)/C(=C/c2ccc(O)cc2)SC1=S)Nc1ccccc1` as the molecule, how does the growth read?
Answer: 96.6%

Question: `CC1=C(C)C(=O)C(Nc2cccc(C(=O)OC(C)(C)C)c2)=C(Br)C1=O` was tested. Which growth did it give?
Answer: 27.1%

Question: `Cc1ccc(C(CC(=O)O)c2c(C)[nH][nH]c2=O)cc1` (stereo unspecified) was tested. Which growth did it give?
Answer: 100%

Question: How did the growth turn out when `CCCCn1c(-c2ccc(-c3nc(-c4ccc(Cl)cc4)no3)cc2)nc(-c2ccccc2)c1-c1ccccc1` was run?
Answer: 79%

Question: Which growth does the source give for `CCCCCCn1c(-c2ccc(C(=O)O/N=C(\N)c3ccc(OC)cc3)cc2)nc(-c2ccccc2)c1-c1ccccc1` here?
Answer: -39.3% (active)

Question: For `Cc1cccc(NC2=C(Cl)C(=O)c3nc(C)ccc3C2=O)c1`, which growth is on record?
Answer: -57.8% (active)

Question: How did the growth turn out when `O=C(CCN1C(=O)/C(=C/c2ccc(O)cc2)SC1=S)Nc1ccc(Cl)cc1` was run?
Answer: 89%

Question: How did the growth turn out when `COC(=O)Nc1ccc(-c2nc(-c3cccc(OC)c3)c(-c3ccnc(Br)c3)[nH]2)cc1` was run?
Answer: 33.1%

Question: For `O=C1/C(=C/c2ccccc2[N+](=O)[O-])Oc2ccc(O)c(O)c21`, which growth is on record?
Answer: 21.2%

Question: `Cc1cccc2c3c(sc12)C(c1ccc(Cl)cc1)C(C#N)=C(N)O3` (stereo unspecified) was tested. Which growth did it give?
Answer: 9.7% (active)

Question: With `Cc1ccc(-c2cnc3sc(C(=O)NCCc4ccccc4)c(C)n23)cc1` as the molecule, how does the growth read?
Answer: 83.2%

Question: How did the growth turn out when `CCCCCCn1c(-c2ccc(C(=O)O/N=C(\N)c3ccc4c(c3)OCO4)cc2)nc(-c2ccccc2)c1-c1ccccc1` was run?
Answer: 7.05% (active)

Question: How did the growth turn out when `CC(C)OC(=O)Nc1ccc(-c2nc(-c3cccc(OCCN4CCOCC4)c3)c(-c3ccnc(Br)c3)[nH]2)cc1` was run?
Answer: -9.12% (active)

Question: `CCCCCCn1c(-c2ccc(C(=O)O/N=C(\N)c3ccc4ccccc4c3)cc2)nc(-c2ccccc2)c1-c1ccccc1` was tested. Which growth did it give?
Answer: 37.9%

Question: With `O=C(Nc1ccc(-c2nc(-c3cccc(OCCN4CCOCC4)c3)c(-c3ccnc(Br)c3)[nH]2)cc1)c1ccccc1` as the molecule, how does the growth read?
Answer: -46% (active)

Question: Which growth does the source give for `CCOC(=O)c1sc2ncc(-c3ccc(C)cc3)n2c1C` here?
Answer: 86.7%

Question: `CC(C)C(=O)Nc1ccc(-c2nc(-c3cccc(OCCN4CCOCC4)c3)c(-c3ccnc(Br)c3)[nH]2)cc1` was tested. Which growth did it give?
Answer: 15.9%

Question: For `CCOC(=O)C1=C(N)Oc2c(sc3c(C)cccc23)C1c1ccc(Cl)cc1` (stereo unspecified), which growth is on record?
Answer: 8.74% (active)

Question: How did the growth turn out when `CCOC(=O)C1=C(N)Oc2c(sc3c(C)cccc23)C1c1ccc(OC)cc1` (stereo unspecified) was run?
Answer: 7.65% (active)

Question: `CCC(=O)Nc1ccc(-c2nc(-c3cccc(OC)c3)c(-c3ccnc(Br)c3)[nH]2)cc1` was tested. Which growth did it give?
Answer: 25.5%

Question: With `Cc1cccc2c1S/C(=C/c1ccc([N+](=O)[O-])cc1)C2=O` as the molecule, how does the growth read?
Answer: 9.54% (active)

Question: Which growth does the source give for `CCOC(=O)C1=C(N)Oc2c(sc3c(CC)cccc23)C1c1ccc(F)cc1` (stereo unspecified) here?
Answer: 10.2%

test system: HCT-116 colon; test: as above; conditions: 10 µM unless noted

Question: Which growth does the source give for `Cc1cccc2c3c(sc12)C(c1ccc(F)cc1)C(C#N)=C(N)O3` (stereo unspecified) here?
Answer: 7.07% (active)

Question: How did the growth turn out when `CCc1cccc2c3c(sc12)C(c1ccc(Cl)cc1)C(C#N)=C(N)O3` (stereo unspecified) was run?
Answer: 17.9%

Question: For `CCOC(=O)c1sc2ncc(-c3ccc(OC)cc3)n2c1C`, which growth is on record?
Answer: 92.4%

Question: With `Cc1c(C(=O)NCCCc2ccccc2)sc2ncc(-c3ccc(Br)cc3)n12` as the molecule, how does the growth read?
Answer: 104%

Question: `COc1ccc(NC2=C(Br)C(=O)C(C)=C(C)C2=O)cc1` was tested. Which growth did it give?
Answer: 14.1%

Question: How did the growth turn out when `O=S(=O)(Nc1ccc(-c2nc(-c3cccc(OCCN4CCOCC4)c3)c(-c3ccnc(Br)c3)[nH]2)cc1)c1ccccc1` was run?
Answer: 23.6%

Question: For `Cc1ccc2c(n1)C(=O)C(Cl)=C(Nc1ccccc1C(C)C)C2=O`, which growth is on record?
Answer: 25.1%

Question: How did the growth turn out when `COc1cccc(-c2nc(-c3ccc(NC(=O)C(C)C)cc3)[nH]c2-c2ccnc(Br)c2)c1` was run?
Answer: 34%

Question: How did the growth turn out when `COc1ccc(-c2cc(-c3ccc(Cl)cc3)c(C#N)c(=O)n2CCCCCC(=O)Nc2ccccc2N)cc1` was run?
Answer: 22.5%

Question: How did the growth turn out when `CCOC(=O)Nc1ccc(-c2nc(-c3cccc(OC)c3)c(-c3ccnc(Br)c3)[nH]2)cc1` was run?
Answer: 25.4%

Question: With `CCn1cnc2c1c(=O)[nH]c(=O)n2CC1CCC(CNS(=O)(=O)c2ccc(OC3CCOCC3)c(F)c2)CC1` (stereo unspecified) as the molecule, how does the growth read?
Answer: 49.2%

Question: For `Cc1ccc(NC2=C(Cl)C(=O)c3nc(C)ccc3C2=O)cc1`, which growth is on record?
Answer: -39.5% (active)

Question: Which growth does the source give for `CCc1cccc2c3c(sc12)C(c1ccc(F)cc1)C(C#N)=C(N)O3` (stereo unspecified) here?
Answer: 17.7%

Question: For `CCc1cccc2c1S/C(=C/c1ccc(OC)cc1)C2=O`, which growth is on record?
Answer: 34.3%

Question: Which growth does the source give for `CCOC(=O)Nc1ccc(-c2nc(-c3cccc(OCCN4CCOCC4)c3)c(-c3ccnc(Br)c3)[nH]2)cc1` here?
Answer: 30.9%

Question: For `COc1cccc(-c2nc(-c3ccc(NC(=O)c4ccccc4)cc3)[nH]c2-c2ccnc(Br)c2)c1`, which growth is on record?
Answer: 30.7%

Question: Which growth does the source give for `O=C(CCN1C(=O)/C(=C/c2ccc(O)cc2)SC1=S)Nc1ccccc1` here?
Answer: 98.2%

Question: For `CC1=C(C)C(=O)C(Nc2cccc(C(=O)OC(C)(C)C)c2)=C(Br)C1=O`, which growth is on record?
Answer: 62.3%

Question: `Cc1ccc(C(CC(=O)O)c2c(C)[nH][nH]c2=O)cc1` (stereo unspecified) was tested. Which growth did it give?
Answer: 107%

Question: `CCCCn1c(-c2ccc(-c3nc(-c4ccc(Cl)cc4)no3)cc2)nc(-c2ccccc2)c1-c1ccccc1` was tested. Which growth did it give?
Answer: 75.4%

Question: Which growth does the source give for `CCCCCCn1c(-c2ccc(C(=O)O/N=C(\N)c3ccc(OC)cc3)cc2)nc(-c2ccccc2)c1-c1ccccc1` here?
Answer: -56.1% (active)

Question: With `Cc1cccc(NC2=C(Cl)C(=O)c3nc(C)ccc3C2=O)c1` as the molecule, how does the growth read?
Answer: -47.6% (active)

Question: For `O=C(CCN1C(=O)/C(=C/c2ccc(O)cc2)SC1=S)Nc1ccc(Cl)cc1`, which growth is on record?
Answer: 92.2%

Question: With `COC(=O)Nc1ccc(-c2nc(-c3cccc(OC)c3)c(-c3ccnc(Br)c3)[nH]2)cc1` as the molecule, how does the growth read?
Answer: 54.2%

Question: For `O=C1/C(=C/c2ccccc2[N+](=O)[O-])Oc2ccc(O)c(O)c21`, which growth is on record?
Answer: 21.6%

Question: Which growth does the source give for `Cc1cccc2c3c(sc12)C(c1ccc(Cl)cc1)C(C#N)=C(N)O3` (stereo unspecified) here?
Answer: 14.2%

Question: With `Cc1ccc(-c2cnc3sc(C(=O)NCCc4ccccc4)c(C)n23)cc1` as the molecule, how does the growth read?
Answer: 95.6%

Question: With `CCCCCCn1c(-c2ccc(C(=O)O/N=C(\N)c3ccc4c(c3)OCO4)cc2)nc(-c2ccccc2)c1-c1ccccc1` as the molecule, how does the growth read?
Answer: 2.68% (active)

Question: How did the growth turn out when `CC(C)OC(=O)Nc1ccc(-c2nc(-c3cccc(OCCN4CCOCC4)c3)c(-c3ccnc(Br)c3)[nH]2)cc1` was run?
Answer: 22.3%

Question: For `CCCCCCn1c(-c2ccc(C(=O)O/N=C(\N)c3ccc4ccccc4c3)cc2)nc(-c2ccccc2)c1-c1ccccc1`, which growth is on record?
Answer: 40.5%

Question: How did the growth turn out when `O=C(Nc1ccc(-c2nc(-c3cccc(OCCN4CCOCC4)c3)c(-c3ccnc(Br)c3)[nH]2)cc1)c1ccccc1` was run?
Answer: 10% (active)

Question: With `CCOC(=O)c1sc2ncc(-c3ccc(C)cc3)n2c1C` as the molecule, how does the growth read?
Answer: 93%

Question: With `CC(C)C(=O)Nc1ccc(-c2nc(-c3cccc(OCCN4CCOCC4)c3)c(-c3ccnc(Br)c3)[nH]2)cc1` as the molecule, how does the growth read?
Answer: 44.5%

Question: For `CCOC(=O)C1=C(N)Oc2c(sc3c(C)cccc23)C1c1ccc(Cl)cc1` (stereo unspecified), which growth is on record?
Answer: 23.9%

Question: For `CCOC(=O)C1=C(N)Oc2c(sc3c(C)cccc23)C1c1ccc(OC)cc1` (stereo unspecified), which growth is on record?
Answer: 18.4%

Question: For `CCC(=O)Nc1ccc(-c2nc(-c3cccc(OC)c3)c(-c3ccnc(Br)c3)[nH]2)cc1`, which growth is on record?
Answer: 63.7%

Question: With `Cc1cccc2c1S/C(=C/c1ccc([N+](=O)[O-])cc1)C2=O` as the molecule, how does the growth read?
Answer: 17.1%

Question: For `CCOC(=O)C1=C(N)Oc2c(sc3c(CC)cccc23)C1c1ccc(F)cc1` (stereo unspecified), which growth is on record?
Answer: 25.5%

— PubChem BioAssay (NCI)
